# Compound activity from PubChem.
# TDP1 cell CPT = qHTS for Inhibitors of human tyrosyl-DNA phosphodiesterase 1 (TDP1): qHTS in cells in presence of CPT | chicken DT40 Tdp1-/-;hTDP1 cells + 20 nM CPT, ATP luminescence, 48 h | Potency, µM (doses to about 46.2 µM), inactives show at the highest dose activity change, negative = growth inhibition, actives largely listed as inhibitors | 420,000 tested, 12% active; also: potency is read from the fitted curve at half-maximal effect; nearly all actives have a fitted effect of over 55% in size
#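 Chicken DT40 Tdp1-/- cells stably complemented with human TDP1 were seeded at 400 cells/well in medium containing 20 nM camptothecin, exposed to pin-transferred compounds, and grown at 37 °C for at least 48 hr. Viability was read as ATP luminescence.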
# ELG1 repair inh = qHTS screen for small molecules that inhibit ELG1-dependent DNA repair in human embryonic kidney (HEK293T) cells expressing luciferase-tagged ELG1. AID 504467, 2011. HEK293T ELG1-luciferase reporter, luminescence, 16 h; DNA damage induced by 5-fluorouridine. 330,000 tested, 2.3% active. Potency, µM (series often up to 46.1 µM), without a hit: at the top dose activity change, negative = inhibition, hits mostly inhibitors; also: potency is read from the fitted curve at half-maximal effect; nearly all actives have a fitted effect of over 55% in size
#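 Step one: seed 2,000 cells per well. Step two: pin-transfer compound or DMSO alongside 5-fluorouridine. Step three: incubate 16 hr, 37 °C, 5% CO2. Step four: add ONE-Glo, wait 30 min, read luminescence.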
# HT1080-NT tox = qHTS for induction of synthetic lethality in tumor cells producing 2HG: qHTS for the HT-1080-NT fibrosarcoma cell line; HT-1080-NT fibrosarcoma viability, CellTiter-Glo ATP luminescence, 48 h; Potency, µM (highest dose often 46.1 µM), for inactives: at the top dose activity, negative = less viability, most hits filed as cytotoxic; 360,000 tested, 1.6% active;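 also: NT is the 2HG producing partner of a matched IDH1 knockdown line; potency is read from the fitted curve at half-maximal effect; 0% = DMSO-treated cells and -100% = media-only wells without cells; nearly all actives have a fitted effect of over 55% in size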
#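 750 cells/well, RPMI + 5% FBS; 2 h settle, compound pin-transfer, 48 h at 37 degrees C. CellTiter-Glo 10 min RT, luminescence. Normalized to DMSO and media-only wells.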
# IL1B secr inh = qHTS for Inhibitors of Inflammasome Signaling: IL-1-beta AlphaLISA Primary Screen | 360,000 tested, 4.7% active | AID 743279, 2014 | activity change, % at 57.5 µM | THP-1 LPS/ATP IL-1B secretion, AlphaLISA, 16 h; active compounds read low; in the data active = activity change below about -50%; inconclusive = mostly about -30% to -49%
#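 THP-1 cells pretreated 1 hr with compounds (up to 57.5 uM final), then stimulated with LPS (250 ng/mL final) plus ATP (1.25 mM final); secreted IL-1B measured by AlphaLISA after 16 hr, decreased signal indicating inhibition.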
# DT40 TDP1 no CPT = qHTS for Inhibitors of human tyrosyl-DNA phosphodiesterase 1 (TDP1): qHTS in cells in absence of CPT | DT40 Tdp1-/- hTDP1 cells, no CPT, ATP luminescence, 48 h | Potency, µM (top dose mostly 46.2 µM), for inactives: top-dose activity change, negative = growth inhibition, actives largely listed as inhibitors | 420,000 tested, 15% active | AID 686978, 2013; also: potency is read from the fitted curve at half-maximal effect; nearly all actives have a fitted effect of over 55% in size
#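 Growth of hTDP1-complemented DT40 Tdp1-knockout cells is measured by ATP luminescence after at least 48 hr compound exposure at 37 °C, with DMSO substituting for the 20 nM CPT used in the parallel screen.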
# HT1080 IDH1KD tx = qHTS for induction of synthetic lethality in tumor cells producing 2HG: qHTS for the HT-1080-IDH1KD cell line; HT-1080 IDH1 knockdown viability, ATP luminescence, 48 h; Potency, µM (highest dose often 46.1 µM), inactives show at the highest dose activity, negative = toxicity, usual class: cytotoxic; 360,000 tested, 2% active; AID 686971, 2013;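 also: potency is read from the fitted curve at half-maximal effect; 0% = DMSO wells and -100% = cell-free medium wells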
#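 After a 2 h attachment period, IDH1KD HT-1080 cells took pin-transferred compound for 48 h at 37 °C; ATP-based luminescence after 10 min room-temperature reagent incubation reported viability.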
# ELG1 FLuc counter = qHTS screen for small molecules that inhibit ELG1-dependent DNA repair: Hit Confirmation in Cell-Based Luciferin Assay; shares compounds with ELG1 repair inh; cell-free firefly luciferase luminescence counter-screen, ViewLux; Potency, µM (series often up to 46.1 µM), without a hit: at the top dose activity change, negative = inhibition, hits mostly inhibitors; 350 tested, 3% active; also: potency is read from the fitted curve at half-maximal effect
# ELG1 Luc conf = HTS assay for small molecules that inhibit ELG1-dependent DNA repair in human embryonic kidney (HEK293T) cells expressing luciferase-tagged ELG1: Hit Confirmation | shares compounds with ELG1 repair inh | HEK293T ELG1-luciferase levels, luminescence; cells co-treated with 5-fluorouridine | Potency, µM (titrated, usually from 46.1 µM), for inactives: at the highest dose activity change, negative = inhibition, hits mostly inhibitors | 670 tested, 68% active | AID 624248, 2012; also: potency is read from the fitted curve at half-maximal effect; nearly all actives have a fitted effect of over 55% in size
# ELG1 MMS Luc = MMS-stimulated human ELG1 repair inhibition, confirmed; AID 624249; HEK293T luciferase-tagged ELG1 level, MMS stimulated; Potency, µM (titrated, usually from 46.1 µM), for inactives: at the highest dose activity change, negative = inhibition, hits mostly inhibitors; shares compounds with ELG1 repair inh; 670 tested, 53% active; also: potency is read from the fitted curve at half-maximal effect; nearly all actives have a fitted effect of over 60% in size
# ELG1 5-FU = qHTS screen for small molecules that inhibit ELG1-dependent DNA repair: Hit Confirmation with 5FU Viability | Potency, µM (doses to about 46.1 µM), inactives show at the highest dose activity change, negative = viability loss, hits mostly cytotoxic | 670 tested, under 10 active | AID 624250, 2012 | shares compounds with ELG1 repair inh | cell viability with 5-FU, ELG1-dependent repair;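 also: ELG1-luc HEK293T cells cotreated with 5-fluorouridine at 10 µM final; potency is read from the fitted curve at half-maximal effect; viability measured 16 h after compound addition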
# ELG1 MMS cell = qHTS screen for small molecules that inhibit ELG1-dependent DNA repair: Hit Confirmation with MMS Viability. shares compounds with ELG1 repair inh. Cell viability with MMS, ELG1-dependent DNA repair. Potency, µM (series often up to 46.1 µM), without a hit: top-dose activity change, negative = viability loss, actives largely listed as cytotoxic. 670 tested, 33% active. AID 624251, 2012;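 also: ELG1-luc HEK293T cells co-treated with 10 µM MMS; potency is read from the fitted curve at half-maximal effect; viability read 16 h after compound addition; nearly all actives have a fitted effect of over 60% in size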
# ELG1 unstim viab = qHTS screen for small molecules that inhibit ELG1-dependent DNA repair: Hit Confirmation with Unstimulated Viability Assay | shares compounds with ELG1 repair inh | cell viability counter-screen, unstimulated, luminescence | Potency, µM (doses to about 45.9 µM), for the others: at the top dose activity change, negative = loss of viability, actives largely listed as cytotoxic | 900 tested, 8% active | AID 624252, 2012;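 also: potency is read from the fitted curve at half-maximal effect; compound exposure lasted 16 hours before reading; nearly all actives have a fitted effect of over 55% in size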
# FLuc enzyme = qHTS screen for small molecules that inhibit ELG1-dependent DNA repair: Hit Confirmation in Biochemical Luciferin Assay | Potency, µM (highest dose often 57.5 µM), inactives show at the top dose activity, negative = inhibition, actives largely listed as inhibitors | shares compounds with ELG1 repair inh | purified firefly luciferase, luminescence counter-screen | 350 tested, 10% active; also: potency is read from the fitted curve at half-maximal effect
# * = called active by the depositor; u = inconclusive; x = not tested or not shown; [ ] = another dose, or the depositor's remark. Rows were chosen to be rich in hits. Some 19% of all compounds tested hit in one or more screens of this group. Unless noted, calls follow the shape of the dose curve; as a rule, active = well fitted curve in the direction sought with a large enough effect; inconclusive = small, poorly fitted or top-dose-only effect, or another doubt; inactive = no such curve, though single readings can be large; an effect the other way counts as inactive or inconclusive. Unless noted, % is scaled to controls: 0 for no effect and ±100 for the full control effect.
SMILES,TDP1 cell CPT,ELG1 repair inh,HT1080-NT tox,IL1B secr inh,DT40 TDP1 no CPT,HT1080 IDH1KD tx,ELG1 unstim viab,others
CNC(=S)N1N=C(c2ccc(OC)cc2)CC1c1ccc(Cl)cc1Cl (stereo not given),-27%,4.6µM*,3%,-24,-26%,8%,3%,ELG1 Luc conf=u;ELG1 MMS Luc=-22%;ELG1 5-FU=u;ELG1 MMS cell=-7%
COc1ccc(N2CC(NC(=O)C3CCCCC3)CC2=O)cc1 (stereo not given),-8%,x,x,x,-22%,x,x,
COc1ccc2c(c1)c1c(c(=O)n(-c3ccccc3C)c(=O)n1CC(N)=O)n2C,-29%,x,x,x,u,x,x,
COc1ccc(-c2noc(CCCCC(=O)N3CCN(c4cc(C)ccc4C)CC3)n2)cc1,4.1µM*,u,-22%,14,2.9µM*,-29%,14µM*,ELG1 Luc conf=u;ELG1 MMS Luc=1.3µM*;ELG1 5-FU=-4%;ELG1 MMS cell=1.1µM*
Cc1c(C(=O)NCCC2CCCN2C)cnn1-c1nccc(-c2ccccc2F)n1 (stereo not given),-2%[9.04 µM],x,x,x,-16%,x,x,
O=C(NCCS(=O)(=O)N1CCCCCC1)c1ccccc1,-1%,0%,-2%,-10,-8%,2%,x,
Nc1nc(SCc2ccccc2)cc(SCc2ccccc2)n1,1%,x,-6%,-23,-23%,-13%,x,
COc1ccc(CCNC[C@H](O)c2ccc(O)cc2)cc1OC,-2%,x,x,x,u,x,x,
COc1ccc(C2=NN(C(=O)COc3ncnc4ccccc34)C(c3ccco3)C2)cc1 (stereo not given),-70%,4.1µM*,-17%,u,26µM*,u,8%,ELG1 Luc conf=u;ELG1 MMS Luc=-2%;ELG1 5-FU=u;ELG1 MMS cell=9%
CC(=O)NC12CC3CC(C1)CC(C(=O)OCC(=O)c1cc(C)n(C)c1C)(C3)C2,16µM*,u,-1%,-3,u,6%,-8%,
CCOC(=O)N1CCN(C(=O)CSCC(=O)Nc2nc(-c3ccccc3)cs2)CC1,21µM*,u,-7%,-8,u,-15%,-14%,ELG1 FLuc counter=49%;FLuc enzyme=-7%
COc1cc2c(cc1OC)C(COc1ccc3c(C)cc(=O)oc3c1)N(C(=O)c1ccco1)CC2 (stereo not given),u,2.3µM*,-7%,-7,21µM*,6%,u,ELG1 FLuc counter=6%;ELG1 Luc conf=5.6µM*;ELG1 MMS Luc=22µM*;ELG1 5-FU=-4%;ELG1 MMS cell=u;FLuc enzyme=-10%
CCCCNC(=O)C1(C)CCCCN1C(=O)c1ccc2ccccc2n1 (stereo not given),u,x,18%,-6,u,5%,x,
COc1ccccc1OCC(=O)Nc1cc2c(cc1C(=O)O)OCCCO2,6%,-1%,8%,4,-16%,5%,x,
Cc1noc(C)c1C(=O)N1CCC1(C)C(=O)NS(=O)(=O)c1ccccc1C(F)(F)F (stereo not given),-10%,x,4%,4,-5%,2%,x,
O=C(c1cccc(Br)c1)N1CCN(c2ccccn2)CC1,-18%,x,11%,-1,-24%,4%,x,
CSc1sc(-c2ccnc(SCCS(C)(=O)=O)n2)c(-c2ccccc2)c1C#N,u,4.6µM*,-15%,66,18µM*,-10%,u,ELG1 Luc conf=3.1µM*;ELG1 MMS Luc=0.56µM*;ELG1 5-FU=1%;ELG1 MMS cell=0.63µM*
O=C(O)c1cc(S(=O)(=O)N2CCN(C(c3ccccc3)c3ccccc3)CC2)ccc1Cl,14%,-4%,-14%,5,28%,-19%,x,
Cc1nc(C(=O)O)cc2c1[nH]c1ccccc12,-14%,3%,-1%,19,u,-1%,x,
CCc1cccc(C)c1NC(=O)Cn1nnc(-c2nc(-c3ccccc3F)no2)c1N,8%,x,x,x,-12%,x,x,
CC(NC(=O)C1CCN(S(=O)(=O)c2ccc(F)cc2)CC1)c1ccccc1 (stereo not given),u,x,x,x,-12%,x,x,
COc1ccc(F)cc1S(=O)(=O)NC(Cc1ccccc1)C(N)=O (stereo not given),-1%,2%,7%,u,-20%,6%,x,
